PubChem BioAssay (EPA / NIEHS)
The source made the active and inactive calls. How the source made its calls: active means hit-call score of the fitted dose curve at least 0.9, where 1 is the maximum; inactive means score below 0.9.

Tests used:
[1] = read-out: Tissue Factor, F3 (gene 2152); experiment: BSK_CASM3C_TissueFactor: BioMAP Diversity Plus: CASM3C Assay for Tissue Factor Biomarker Activity (AID 2283052); details: primary human coronary artery smooth muscle cells; actives raise or lower the signal;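 further: cell surface tissue factor protein level read by ELISA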
[2] = read-out: Interferon-gamma inducible Protein 10 (IP10), CXCL10 (gene 3627); experiment: BSK_hDFCGF_IP10: BioMAP Diversity Plus: hDFCGF Assay for Interferon-gamma inducible Protein 10 (IP10) Biomarker Activity (AID 2283053); details: primary human foreskin fibroblasts; actives raise or lower the signal
How it was run: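 Primary human foreskin fibroblasts exposed to chemicals for 24 h. IP-10 measured by ELISA; changes fitted bidirectionally against DMSO baseline.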

[3] = read-out: Urokinase-type plasminogen activator receptor (uPAR), PLAUR (gene 5329); experiment: BSK_CASM3C_uPAR: BioMAP Diversity Plus: CASM3C Assay for Urokinase-type plasminogen activator receptor (uPAR) Biomarker Activity (AID 2283054); details: primary human coronary artery smooth muscle cells; actives raise or lower the signal;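 further: cell-surface uPAR protein level quantified by ELISA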
[4] = read-out: Vascular cell adhesion molecule 1 (VCAM1), VCAM1 (gene 7412); experiment: BSK_CASM3C_VCAM1: BioMAP Diversity Plus: CASM3C Assay for Vascular cell adhesion molecule 1 (VCAM1) Biomarker Activity (AID 2283055); details: primary human coronary artery smooth muscle cells; actives raise or lower the signal;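 further: VCAM-1 protein level quantified by ELISA on the cells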
[5] = read-out: Collagen III, COL3A1 (gene 1281); experiment: BSK_hDFCGF_CollagenIII: BioMAP Diversity Plus: hDFCGF Assay for Collagen III Biomarker Activity (AID 2283056); details: primary human foreskin fibroblasts; actives raise or lower the signal
How it was run: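 Human foreskin fibroblast primary cultures sampled 24 h after dosing; Collagen III quantified by ELISA. Signal fitted bidirectionally against DMSO baseline.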

[6] = read-out: Epidermal growth factor receptor (EGFR), EGFR (gene 1956); experiment: BSK_hDFCGF_EGFR: BioMAP Diversity Plus: hDFCGF Assay for Epidermal growth factor receptor (EGFR) Biomarker Activity (AID 2283057); details: primary human foreskin fibroblasts; actives raise or lower the signal
How it was run: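 Primary human foreskin fibroblasts (hDFCGF system), sampled 24 h after dosing; EGFR quantified by ELISA. Bidirectional fit relative to DMSO baseline; SRB total-protein staining in parallel cultures for cytotoxicity.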

[7] = read-out: Interleukin-8 (IL8), CXCL8 (gene 3576); experiment: BSK_hDFCGF_IL8: BioMAP Diversity Plus: hDFCGF Assay for Interleukin-8 (IL8) Biomarker Activity (AID 2283058); details: primary human foreskin fibroblasts; actives raise or lower the signal
How it was run: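 Primary human foreskin fibroblasts (hDFCGF system) dosed with chemical; IL-8 measured by ELISA 24 hours later. Bidirectional curve fitting relative to DMSO baseline; cytotoxicity tracked in parallel cultures by SRB total protein staining.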

[8] = BSK_hDFCGF_Proliferation: Cell Proliferation Assessment in the BioMAP Diversity Plus: hDFCGF Assay (AID 2283059); details: primary human foreskin fibroblasts;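 further: curves fitted for both rise and fall of signal versus DMSO baseline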
How it was run: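 Steps: dose primary human dermal fibroblasts (foreskin); […] fix in 10% TCA; stain with 0.1% SRB; read 560 nm; fit gain or loss of signal against DMSO.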

[9] = read-out: Macrophage colony-stimulating factor (MCSF), CSF1 (gene 1435); experiment: BSK_hDFCGF_MCSF: BioMAP Diversity Plus: hDFCGF Assay for Macrophage colony-stimulating factor (MCSF) Biomarker Activity (AID 2283060); details: primary human foreskin fibroblasts; actives raise or lower the signal
How it was run: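 Human foreskin fibroblast primary cultures; M-CSF measured by ELISA 24 hours after chemical dosing. Bidirectional fitting relative to DMSO, with overt cytotoxicity tracked by parallel SRB total-protein staining (0.1% SRB, 10% TCA fixation, 560 nm).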

[10] = BSK_hDFCGF_SRB: Viability Assessment in the BioMAP Diversity Plus: hDFCGF Assay (AID 2283061); details: primary human foreskin fibroblasts;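 further: cells exposed to compound for 24 h before the read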
How it was run: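 Human foreskin fibroblasts in 96-well plates were treated 24 h. Total protein was measured by 0.1% SRB staining after 10% TCA fixation, read at 560 nm. Data were fitted bidirectionally against DMSO.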

[11] = read-out: Monokine induced gamma interferon (MIG), CXCL9 (gene 4283); experiment: BSK_hDFCGF_MIG: BioMAP Diversity Plus: hDFCGF Assay for Monokine induced gamma interferon (MIG) Biomarker Activity (AID 2283063); details: primary human foreskin fibroblasts; actives raise or lower the signal
How it was run: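 MIG/CXCL9 measured by ELISA 24 h after dosing primary human skin fibroblasts. Activity fitted in both directions against DMSO controls. Cytotoxicity was checked in parallel cultures by SRB staining read at 560 nm.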

[12] = read-out: Matrix Metallopeptidase 1 (MMP1), MMP1 (gene 4312); experiment: BSK_hDFCGF_MMP1: BioMAP Diversity Plus: hDFCGF Assay for Matrix Metallopeptidase 1 (MMP1) Biomarker Activity (AID 2283064); details: primary human foreskin fibroblasts; actives raise or lower the signal
How it was run: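 Primary human foreskin fibroblasts in the hDFCGF system were dosed with test chemical, and MMP1 was measured by ELISA 24 h later. Values come from bidirectional curve fitting against the DMSO baseline.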

[13] = read-out: Vascular cell adhesion molecule 1 (VCAM1), VCAM1 (gene 7412); experiment: BSK_hDFCGF_VCAM1: BioMAP Diversity Plus: hDFCGF Assay for Vascular cell adhesion molecule 1 (VCAM1) Biomarker Activity (AID 2283065); details: primary human foreskin fibroblasts; actives raise or lower the signal;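 on AC50: VCAM-1 protein level quantified by ELISA after 24 h chemical exposure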
How it was run: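 Human foreskin fibroblast primary cells dosed with chemical, VCAM-1 measured by ELISA at 24 h. Bidirectional curve fitting relative to DMSO as negative control/baseline.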

[14] = read-out: Plasminogen activator inhibitor-1 (PAI1), SERPINE1 (gene 5054); experiment: BSK_hDFCGF_PAI1: BioMAP Diversity Plus: hDFCGF Assay for Plasminogen activator inhibitor-1 (PAI1) Biomarker Activity (AID 2283066); details: primary human foreskin fibroblasts; actives raise or lower the signal
How it was run: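 Human foreskin fibroblast primary cells, 24 h chemical exposure; PAI-1 measured by ELISA. Bidirectional fitting relative to DMSO; parallel cultures stained with SRB for total protein to flag overt cytotoxicity.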

[15] = read-out: Intercellular Adhesion Molecule 1 (ICAM1), ICAM1 (gene 3383); experiment: BSK_KF3CT_ICAM1: BioMAP Diversity Plus: KF3CT Assay for Intercellular Adhesion Molecule 1 (ICAM1) Biomarker Activity (AID 2283067); details: primary human keratinocytes with fibroblasts; actives raise or lower the signal
How it was run: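 Human keratinocyte–foreskin fibroblast co-culture was treated for 24 h. Cell-surface ICAM-1 was quantified by ELISA, fitted bidirectionally relative to DMSO. Cytotoxicity was checked in parallel cultures by SRB total-protein staining.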

[16] = read-out: Interferon-gamma inducible Protein 10 (IP10), CXCL10 (gene 3627); experiment: BSK_KF3CT_IP10: BioMAP Diversity Plus: KF3CT Assay for Interferon-gamma inducible Protein 10 (IP10) Biomarker Activity (AID 2283068); details: primary human keratinocytes with fibroblasts; actives raise or lower the signal
How it was run: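 KF3CT co-culture (keratinocytes + foreskin fibroblasts), 24 h compound, IP-10 by ELISA; bidirectional fit vs DMSO baseline.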

[17] = BSK_KF3CT_SRB: Viability Assessment in the BioMAP Diversity Plus: KF3CT Assay (AID 2283069); details: primary human keratinocytes with fibroblasts;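 further: total protein by sulforhodamine B staining as a cytotoxicity measure; read 24 h after compound addition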
How it was run: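 Human primary keratinocyte plus foreskin fibroblast co-culture exposed to chemicals for 24 h. Total protein measured by 0.1% sulforhodamine B staining after 10% TCA fixation, read at 560 nm; bidirectional fitting versus DMSO baseline.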

[18] = read-out: Interleukin-1 alpha (IL1a), IL1A (gene 3552); experiment: BSK_KF3CT_IL1a: BioMAP Diversity Plus: KF3CT Assay for Interleukin-1 alpha (IL1a) Biomarker Activity (AID 2283070); details: primary human keratinocytes with fibroblasts; actives raise or lower the signal
How it was run: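 Human keratinocyte plus foreskin fibroblast primary co-culture, sampled 24 h after chemical dosing. IL-1a measured by ELISA; responses fitted bidirectionally against DMSO baseline (negative control), so gain or loss of signal both count.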

[19] = read-out: TIMP metallopeptidase inhibitor 2 (TIMP2), TIMP2 (gene 7077); experiment: BSK_KF3CT_TIMP2: BioMAP Diversity Plus: KF3CT Assay for TIMP metallopeptidase inhibitor 2 (TIMP2) Biomarker Activity (AID 2283071); details: primary human keratinocytes with fibroblasts; actives raise or lower the signal
How it was run: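 Co-culture of human primary keratinocytes and foreskin fibroblasts, measured 24 h after chemical dosing. TIMP-2 quantified by ELISA and fitted in both directions relative to DMSO. Cytotoxicity checked in parallel cultures by SRB total-protein staining.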

Q: For CCCCOC(=O)CCCCCCCC(=O)OCCCC, which outcome [1] is on record?
A: inactive

Q: What about the outcome [2] of the same compound?
A: inactive

Q: What about the outcome [3] of the same compound?
A: inactive

Q: What about the outcome [4] of the same compound?
A: inactive

Q: And the outcome [5]?
A: inactive

Q: What about the outcome [6] of the same compound?
A: inactive

Q: And the outcome [7]?
A: inactive

Q: What about the outcome [8] of the same compound?
A: inactive

Q: And the outcome [9]?
A: inactive

Q: What about the outcome [10] of the same compound?
A: inactive

Q: What about the outcome [11] of the same compound?
A: inactive

Q: What about the outcome [12] of the same compound?
A: inactive

Q: What about the outcome [13] of the same compound?
A: inactive

Q: And the outcome [14]?
A: inactive

Q: And the outcome [15]?
A: inactive

Q: What about the outcome [16] of the same compound?
A: inactive

Q: And the outcome [17]?
A: inactive

Q: And the outcome [18]?
A: inactive

Q: And the outcome [19]?
A: inactive

Q: What does the source list for C=CC(C)(O)CCC=C(C)C (centres undefined)?
A: outcome [1]: inactive; outcome [2]: inactive; outcome [3]: inactive; outcome [4]: inactive; outcome [5]: inactive; outcome [6]: inactive; outcome [7]: inactive; outcome [8]: inactive; outcome [9]: inactive; outcome [10]: inactive; outcome [11]: inactive; outcome [12]: inactive; outcome [13]: inactive; outcome [14]: inactive; outcome [15]: inactive; outcome [16]: inactive; outcome [17]: inactive; outcome [18]: inactive; outcome [19]: inactive

Q: For CC(C)(N=C=O)c1cccc(C(C)(C)N=C=O)c1, which outcome [1] is on record?
A: inactive

Q: What about the outcome [2] of the same compound?
A: inactive

Q: What about the outcome [3] of the same compound?
A: inactive

Q: And the outcome [4]?
A: inactive

Q: And the outcome [5]?
A: inactive

Q: What about the outcome [6] of the same compound?
A: inactive

Q: What about the outcome [7] of the same compound?
A: inactive

Q: And the AC50 [8]?
A: 29.9 µM (active)

Q: What about the outcome [9] of the same compound?
A: inactive

Q: And the outcome [10]?
A: inactive

Q: And the outcome [11]?
A: inactive

Q: What about the outcome [12] of the same compound?
A: inactive

Q: And the outcome [13]?
A: inactive

Q: And the outcome [14]?
A: inactive

Q: And the outcome [15]?
A: inactive

Q: What about the outcome [16] of the same compound?
A: inactive

Q: And the outcome [17]?
A: inactive

Q: And the outcome [18]?
A: inactive

Q: And the outcome [19]?
A: inactive

Q: With CS(=O)(=O)OCCCCOS(C)(=O)=O as the compound, how does the outcome [1] read?
A: inactive

Q: What about the outcome [2] of the same compound?
A: inactive

Q: And the outcome [3]?
A: inactive

Q: And the outcome [4]?
A: inactive

Q: And the outcome [5]?
A: inactive

Q: What about the outcome [6] of the same compound?
A: inactive

Q: And the outcome [7]?
A: inactive

Q: What about the outcome [8] of the same compound?
A: inactive

Q: What about the outcome [9] of the same compound?
A: inactive

Q: What about the outcome [10] of the same compound?
A: inactive

Q: And the outcome [11]?
A: inactive

Q: And the outcome [12]?
A: inactive

Q: What about the outcome [13] of the same compound?
A: inactive

Q: What about the outcome [14] of the same compound?
A: inactive

Q: And the outcome [15]?
A: inactive

Q: And the outcome [16]?
A: inactive

Q: What about the outcome [17] of the same compound?
A: inactive

Q: And the outcome [18]?
A: inactive

Q: What about the outcome [19] of the same compound?
A: inactive

Q: Which results are given for O=CN1CCOCC1?
A: outcome [1]: inactive; outcome [2]: inactive; outcome [3]: inactive; outcome [4]: inactive; outcome [5]: inactive; outcome [6]: inactive; outcome [7]: inactive; outcome [8]: inactive; outcome [9]: inactive; outcome [10]: inactive; outcome [11]: inactive; outcome [12]: inactive; outcome [13]: inactive; outcome [14]: inactive; outcome [15]: inactive; outcome [16]: inactive; outcome [17]: inactive; outcome [18]: inactive; outcome [19]: inactive

Q: For CCCCCC(C=O)=Cc1ccccc1, which AC50 [1] is on record?
A: 20 µM (active)

Q: And the outcome [2]?
A: inactive

Q: What about the AC50 [3] of the same compound?
A: 39.3 µM (active)

Q: And the AC50 [4]?
A: 31.2 µM (active)

Q: What about the AC50 [5] of the same compound?
A: 31 µM (active)

Q: And the outcome [6]?
A: inactive

Q: What about the outcome [7] of the same compound?
A: inactive

Q: What about the AC50 [8] of the same compound?
A: 31.4 µM (active)

Q: And the outcome [9]?
A: inactive

Q: What about the AC50 [10] of the same compound?
A: 31.5 µM (active)

Q: And the outcome [11]?
A: inactive

Q: And the AC50 [12]?
A: 0.146 µM (active)

Q: And the AC50 [13]?
A: 20 µM (active)

Q: And the outcome [14]?
A: inactive

Q: What about the AC50 [15] of the same compound?
A: 33.1 µM (active)

Q: And the AC50 [16]?
A: 30.4 µM (active)

Q: What about the AC50 [17] of the same compound?
A: 36.5 µM (active)

Q: And the AC50 [18]?
A: 20 µM (active)

Q: And the AC50 [19]?
A: 30 µM (active)
